# Reference: PubChem BioAssay (NCI)
# About 83,000 compounds went through this panel and 20% of them were active in at least one assay; those are over-represented in the sample as a whole.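 Cell lines were cultured in 96-well plates, exposed to a single compound concentration, and assessed for percent growth 48 hours later.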 Unmarked numbers belong to inactive results. The source made the active and inactive calls. Rule for the calls: active = growth percent below 10; inactive = the rest.
# Columns and labels:
# Test in all cases: NCI-60 one-dose screen, 48 h (100 = growth as untreated, 0 = no growth, -100 = all killed)
# Conditions in all cases: 10 µM unless noted
# T-47D breast = test system: T-47D breast
# BT-549 breast = test system: BT-549 breast
# MDA-MB-435 melanoma = test system: MDA-MB-435 melanoma
# SW-620 colon = test system: SW-620 colon
# MCF7 breast = test system: MCF7 breast
# HCT-116 colon = test system: HCT-116 colon
# HCC-2998 colon = test system: HCC-2998 colon
# KM12 colon = test system: KM12 colon
SMILES,growth (T-47D breast),growth (BT-549 breast),growth (MDA-MB-435 melanoma),growth (SW-620 colon),growth (MCF7 breast),growth (HCT-116 colon),growth (HCC-2998 colon),growth (KM12 colon)
O=[N+]([O-])c1ccc(C(Br)c2ccc([N+](=O)[O-])cc2)cc1,83.8%,77.3%,64.8%,11.1%,70.8%,21.3%,90.4%,60.3%
O=C1Nc2ccc(Br)cc2C1=O,96.2%,105%,98.3%,86%,91.5%,94.2%,111%,96.7%
CC(C)(C)c1ccc(CCO)cc1,106%,86.1%,89%,114%,101%,99.7%,95.2%,115%
O=C(OC12CC3CC(CC(C3)C1)C2)c1ccc(NCc2cc(O)ccc2O)cc1,-70% (active),-81.6% (active),-46% (active),-53.8% (active),6.06% (active),-82.9% (active),-73.6% (active),-60.7% (active)
CN(C)c1ccc(C(C#N)(c2ccccc2)c2ccc(N(C)C)cc2)cc1,41.8%,72.9%,84.2%,43.3%,39.9%,30.8%,51.2%,65.5%
CCCCCCCCCCCCCCCCCC1=NCCCN1CCO,103%,99.9%,115%,98.9%,86.7%,114%,93.4%,106%
COc1ccc(NC(=O)/C(=C/N2C(=O)/C(=C/c3ccc(OC)c(OC)c3)NC2=S)C(C)=O)cc1,19.1%,55.2%,72.2%,83.6%,40.9%,73.7%,88.7%,95.1%
O=[N+]([O-])CC(O)c1ccccc1 (centres undefined),100%,112%,91.1%,105%,81.1%,78.6%,98.9%,97.4%
Cc1cc(N/N=C/c2ccccn2)nc2ccccc12,24.1%,15.1%,29.6%,18.5%,14%,17.6%,24.7%,24.5%
COc1c(C)c2c(c(O)c1C/C=C(\C)CCC(=O)O)C(=O)OC2,44.7%,35.4%,30.1%,21.7%,23.9%,13.3%,33.3%,29.1%
O=C(NNc1ccccc1)OCc1ccccc1,69%,83.1%,34.1%,54.3%,104%,66%,75.4%,19.8%
CCc1oc2ccccc2c1C(=O)c1cc(Br)c(O)c(Br)c1,62.1%,35.4%,-11.1% (active),61.4%,69.2%,73.5%,85.9%,77.5%
CCOc1ccc2c(c1)/C(=C\C=C\C1CC(C)C3CC(OCC)CCC3N1CC)CC(C)N2CC (centres undefined),9.32% (active),0.574% (active),-20.6% (active),17.1%,3.06% (active),10.7%,28.5%,0.998% (active)
O=C(/C=C/C(Cl)(Cl)Cl)Nc1ccc(Cl)cc1,94.6%,102%,105%,110%,99.8%,104%,108%,132%
C1=C(c2ccccc2)c2ccccc2C1,92.7%,99.1%,93.1%,97.8%,109%,95.8%,91%,96.3%
COc1ccc(/C=C2/C(=O)ON=C2C)cc1,93%,107%,109%,103%,106%,112%,103%,113%
CCCN(CCC)C(=O)c1ccc(C)cc1,78.5%,102%,104%,94.9%,92.1%,98.3%,87.4%,102%
COC(=O)[C@]1(C)CCC[C@]2(C)c3ccc(C(C)C)cc3C(=O)[C@@H](Br)[C@@H]12,53.1%,116%,91.8%,86.3%,57.6%,85.3%,106%,104%
CC(C)(C)c1ccc(O)c(Br)c1,103%,102%,92.1%,92.4%,95.3%,93.2%,98%,104%
Cc1ccc(Nc2ccc(O)c3c2C(=O)c2c(O)ccc(Nc4ccc(C)cc4)c2C3=O)cc1,96.9%,113%,104%,103%,98%,93.5%,113%,112%
CCCOS(=O)(=O)c1ccccc1,109%,129%,101%,101%,111%,107%,102%,103%
CN(C)c1ccc(/C=C/c2ccnc3ccccc23)cc1,43.1%,20.2%,2.49% (active),26.9%,19.9%,24.8%,72.1%,29.9%
Cc1ccccc1N=C(N)Nc1ccccc1C (tested in a mixture with another compound),76.6%,96.1%,89.5%,74.9%,94.2%,83.4%,97.8%,64.6%
COC(=O)Nc1nc2ccc(C3(c4ccc(F)cc4)OCCO3)cc2[nH]1,47.1%,47.5%,-53.3% (active),30.7%,15.7%,25.2%,16.7%,25.6%
CC[n+]1ccc(Nc2ccc(NC(=O)c3ccc(Nc4cc[n+](CC)c5ccc([N+](=O)[O-])cc45)cc3)cc2)cc1,46.3%,92.6%,74.4%,92.8%,36.7%,65.4%,104%,65.5%
COc1cc2c(c(OC)c1OC)-c1ccc(NCc3ccccc3)c(=O)cc1[C@@H](NC(C)=O)CC2,59.4%,0.422% (active),-54.8% (active),16.6%,7.93% (active),9.33% (active),10.6%,12.7%
Cc1ccc(NC2=CC(=O)C(=O)c3ccccc32)cc1,21.1%,-41.1% (active),-80.5% (active),-19.6% (active),-57.4% (active),-26.9% (active),28.4%,22.1%

SMILES,growth (T-47D breast),growth (BT-549 breast),growth (MDA-MB-435 melanoma),growth (SW-620 colon),growth (MCF7 breast),growth (HCT-116 colon),growth (HCC-2998 colon),growth (KM12 colon)
Cn1c(-c2ccccc2)c(/C=C/C2=[N+](C)c3ccccc3C2(C)C)c2ccccc21,-3.22% (active),22.1%,2.09% (active),14.3%,4.58% (active),9.76% (active),27%,-22.8% (active)
COc1cc(/C=C/c2ccnc3ccccc23)cc(OC)c1OC,41.1%,11.7%,-8.94% (active),17.4%,16.1%,20%,34.6%,12.4%
O=C(O)c1cc2c(s1)C(=O)c1sccc1C2=O,36%,-89.8% (active),-99.6% (active),-3.95% (active),-56.6% (active),-27.7% (active),8.88% (active),79.9%
CCOc1ccc(C(CN2CCOCC2)C(C)=O)cc1OC (centres undefined),33.2%,91.2%,97.6%,60%,13.4%,97.3%,115%,93.3%
O=[N+]([O-])c1ccc(N2CCN(Cc3ccccc3)CC2)c2c1no[n+]2[O-],57.5%,-25.5% (active),-28.9% (active),-68.2% (active),7.84% (active),-86% (active),-14.4% (active),-52.2% (active)
Nc1ccc(Oc2ccccc2)c(Cl)c1,86.6%,97.6%,93.6%,107%,95.6%,79.3%,113%,104%
Cc1ccc2c(c1)sc(-c1ccc(N(C)C)cc1)[n+]2C,1.38% (active),11.9%,9.68% (active),12.3%,3.8% (active),-8.72% (active),2.49% (active),5.09% (active)
O=C(O)c1cccc2cccc(-c3c4ccc(=O)c(O)c-4oc4c(O)c(O)ccc34)c12,98.9%,93.8%,100%,97.3%,101%,91.2%,96.2%,96%
Clc1ccc(Cc2nc3ccccc3s2)cc1,79.6%,86.7%,92.5%,101%,77.4%,97.8%,103%,93.2%
O=C1/C(=C/c2ccccc2)CCC/C1=C\c1ccccc1,82%,80.5%,13.2%,22%,30.7%,-79% (active),81.4%,10.1%
S=C(SSC(=S)N1CCOCC1)N1CCOCC1,79.8%,141%,53.6%,-57.5% (active),66.5%,40.1%,49.6%,69.5%
CCCCCCCCCCCC(=O)OC(C)C(=O)NCCCC (centres undefined),97.9%,92.5%,112%,98.5%,94.7%,94.4%,80.2%,105%
Cc1cccc2c(N)c3ccccc3nc12,-2.75% (active),14%,-12.1% (active),0.0537% (active),5.35% (active),0.783% (active),2.09% (active),9.35% (active)
O=C(c1ccccc1)C(Br)[N+](=O)[O-] (centres undefined),65.3%,92.6%,96%,38.8%,58.8%,63%,111%,100%
O=C1C(=O)c2cccnc2-c2ncccc21,-68.8% (active),-11.7% (active),-69.6% (active),-95.6% (active),-55.4% (active),-100% (active),30.5%,-47.2% (active)
Cc1onc(-c2ccccc2)c1C(=O)N/N=C/c1cc(Cl)cc(Cl)c1O,42%,33.8%,45.2%,35.3%,18.8%,21%,17.1%,30.6%
CN(C)CCN(C)CC(C)(C)C(=O)/C=C/c1ccc(Cl)c(Cl)c1,-56.7% [100 µM] (active),-96% [100 µM] (active),-96.5% [100 µM] (active),-81.1% [100 µM] (active),-66.4% [100 µM] (active),-93.4% [100 µM] (active),-90.4% [100 µM] (active),-93.4% [100 µM] (active)
Cc1cc(C(N)=O)cc(C)c1C(=O)OCCCl,95.8%,111%,98%,103%,101%,97%,95.8%,93.6%
CC/C(=C(/CC)c1ccc(O)cc1)c1ccc(O)cc1,72.4%,64.3%,-18.7% (active),44.6%,26.2%,29.3%,70.2%,44.1%
O=C(c1ccccc1)c1ccc(O)c2ncccc12,10.6%,56.3%,56.7%,17.1%,10.5%,13.7%,35.8%,27%
O=C1C=CC(=O)N1c1cc(Cl)c(Cl)cc1Cl,103%,97.9%,106%,110%,87.8%,90%,103%,106%
CN(C)c1ccc(/C=C/c2nccc3ccccc23)cc1,40.2%,84.1%,55.7%,84.1%,30.6%,81.5%,82.9%,73.3%
Cc1cc2cccnc2c2ncccc12,2.22% (active),36%,35.9%,31.6%,3.96% (active),14%,29.5%,28.5%
CCOC(=O)C1(C)CCCC1N (centres undefined),105%,116%,103%,106%,104%,111%,115%,98.5%
CCN(CC)CC(O)c1cc(-c2ccc(Cl)cc2)nc2cc(Cl)ccc12 (centres undefined),12.9%,81.6%,13.1%,31.5%,-28.4% (active),-0.822% (active),26.4%,-36.6% (active)
NC(=S)N/N=C\c1nccc2c(C(F)(F)F)cccc12,13.9%,7.77% (active),32.6%,29.8%,10.5%,9.27% (active),26.6%,16%
